Rows were chosen to be rich in hits. Some 2.3% of all compounds tested hit in one or more screens of this group.
SIRT5 inh – SIRT5 desuccinylase inhibitors, primary screen, biochemical, fluorescence imaging, single point, set 5; hit rate 1.1% among 330,000; Purified SirT5, succinyl-peptide AMC, trypsin-coupled fluorescence; AID 652115, 2013; NAD-dependent protein deacylase sirtuin-5, mitochondrial (Homo sapiens), Q9NXA8; inhibition, % at 15 µM; in the data active = inhibition above about 15%
Target sequence (Q9NXA8 whole entry, looked up): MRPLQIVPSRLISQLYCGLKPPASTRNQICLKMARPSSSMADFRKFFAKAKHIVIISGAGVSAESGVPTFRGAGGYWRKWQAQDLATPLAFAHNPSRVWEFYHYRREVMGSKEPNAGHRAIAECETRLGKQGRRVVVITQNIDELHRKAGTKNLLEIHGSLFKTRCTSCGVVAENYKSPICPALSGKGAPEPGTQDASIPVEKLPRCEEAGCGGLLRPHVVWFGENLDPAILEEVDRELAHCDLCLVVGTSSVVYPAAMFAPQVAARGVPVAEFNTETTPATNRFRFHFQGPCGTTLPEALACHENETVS
PDI turbidity – inhibitors of human PDI, primary screen, biochemical, turbidity, single point, plate reader; Protein disulfide-isomerase (Homo sapiens), P07237; PDI insulin aggregation turbidity, A650, 90 min; inhibition, % at 10 µM; hit rate 0.052% among 350,000;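 active = mean inhibition across replicates of 30% or more, whatever share of single replicates reach that level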
ERp5 block – inhibitors of ERp5-driven insulin aggregation, primary screen, biochemical, turbidity, absorbance 650 nm, single point; 90 min; hit rate 0.05% among 350,000; AID 651711, 2012; inhibition, % at 9.99 µM; Protein disulfide-isomerase A6 (Homo sapiens), Q15084;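 active = mean replicate inhibition above about 25%, with every replicate also reaching it, limit read from the data, passing the limit was not always enough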
Rtt109 Vps75 – inhibitors of C. albicans Rtt109/Vps75 HAT, primary screen, biochemical, ThioGlo CoA-SH fluorescence, plate reader; Histone acetyltransferase RTT109 (Candida albicans (strain SC5314 / ATCC MYA-2876)), …; purified Rtt109/Vps75, 4 h; inhibition, % at 34.9 µM; hit rate 0.16% among 330,000; AID 540336, 2011;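 active = inhibition of at least 50% in every replicate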
DENV2 CPE rescue – inhibitors of DENV2 cytopathic effect, primary screen, cell-based, plate reader, single concentration. DENV2-infected cells, cytopathic effect rescue. CPE inhibition, % at 9.99 µM. hit rate 1.7% among 350,000. AID 651640, 2012; in the data active = CPE inhibition above about 20%, passing the limit was not always enough; tested in BHK-21 cells;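 also: 0% = median of neutral control wells and 100% = median of positive control wells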
Numbers without * were called inactive; ? = inconclusive; · = not tested or not shown.

SMILES	SIRT5 inh	PDI turbidity	ERp5 block	Rtt109 Vps75	DENV2 CPE rescue
CN1CCN(C(=O)C[C@@H]2CC[C@@H]3[C@H](COC[C@@H](O)CN3CC3CCCCC3)O2)CC1	-15	·	3	·	-8
Cc1ccc(S(=O)(=O)NCC[C@@H]2CC[C@H](NC(=O)C3CCOCC3)[C@@H](CO)O2)cc1	2	·	2	·	17
COc1ccc(C=C2SC(=S)N(CCCC(=O)Nc3ccc(C(=O)O)c(O)c3)C2=O)cc1OC	53*	-4	11	·	-7
Cc1ccc(-c2n[nH]c(=S)n2/N=C/c2cccs2)cc1	29*	7	-5	-4	-5
C[C@@H]1CN([C@@H](C)CO)S(=O)(=O)c2ccc(C#Cc3ccccc3)cc2O[C@H]1CN(C)C(=O)C1CC1	20*	·	0	·	-8
C[C@H](O)[C@@H]1C(=O)N2CCc3c([nH]c4ccccc34)[C@@H]2C[C@@H]1N(C)Cc1ccc(Cl)cc1	-4	15	3	·	1
COc1ccc(NC(=O)CN(C)C(=O)c2cc(S(=O)(=O)N3CCCCCC3)ccc2OC)cc1	7	6	0	8	-10
O=C(c1ccccc1F)N1CCC2CC1c1cc(N3CCCCC3)ccc12 (stereo not given)	1	2	-4	·	42*
O=C(O)c1ccccc1/C=N/Nc1ccc(S(=O)(=O)N2CCCC2)cc1[N+](=O)[O-]	1	2	5	-13	-2
O=C(NCC(c1cccs1)N1CCOCC1)C1CCN(S(=O)(=O)c2ccccc2C(F)(F)F)CC1 (stereo not given)	-2	0	-4	3	61*
CCC(C)CN1C(=O)CSCC1(C)C(=O)Nc1ccc2c(c1)OCCO2 (stereo not given)	2	·	-2	·	31*
C[C@@H]1CCCCO[C@H](CN(C)S(C)(=O)=O)[C@@H](C)CN([C@H](C)CO)C(=O)c2cc(NS(C)(=O)=O)ccc2O1	·	·	·	·	1
O=C(C[C@@H]1CC[C@@H]2[C@H](COC[C@@H](O)CN2CCC(F)(F)F)O1)NCC1CCCCC1	·	·	·	·	0
CC(=O)N1[C@@H]2c3ccc(-c4ccc(F)cc4)c(=O)n3C[C@@H]2[C@@H](CO)[C@@H]1C(=O)N(C)C	-18	·	-1	·	?
O=C(NC1CCCC1)N1CCCCN2[C@H](C1)[C@H](c1ccc(/C=C/c3ccccc3)cc1)[C@@H]2CO	28*	·	-4	·	-24
Cc1noc(C)c1S(=O)(=O)Nc1ccc2c(c1)C(=O)N([C@@H](C)CO)C[C@@H](C)[C@@H](CN(C)Cc1ccc3c(c1)OCO3)O2	2	·	-6	·	32*
CCOC(=O)C1=C(C)NC(=O)C(C#N)C1c1ccncc1 (stereo not given)	2	2	-4	3	36*
C[C@H](CO)N1C[C@H](C)[C@H](CN(C)C)Oc2ccc(NC(=O)Cc3cn(C)c4ccccc34)cc2C1=O	1	·	8	·	-2
COc1ccc(CN(C)C[C@H]2Oc3c(NC(=O)c4nc5ccccc5s4)cccc3C(=O)N([C@H](C)CO)C[C@@H]2C)cc1	3	·	0	·	24*
O=C(NCC[C@H]1CC[C@H](NC(=O)C2CCOCC2)[C@H](CO)O1)Nc1ccc(Cl)cc1	2	·	2	·	3
C[C@H]1CN([C@@H](C)CO)C(=O)c2cc(C#Cc3cccc(F)c3)cnc2O[C@H]1CN(C)C(=O)C1CCC1	2	·	4	·	-8
CCc1cc2c(=O)c(-c3cnn(-c4ccccc4)c3)c(C)oc2cc1OCC(=O)Nc1ccc(F)c(F)c1	1	-4	1	-18	-3
C[C@@H]1CCCCO[C@@H](CN(C)C(=O)Nc2ccc(C(F)(F)F)cc2)[C@H](C)CN([C@H](C)CO)C(=O)c2cc(NC(=O)Cc3ccccc3)ccc2O1	·	·	·	·	91*
C[C@@H]1CN([C@@H](C)CO)C(=O)c2cc(NS(=O)(=O)c3ccc(F)cc3)ccc2O[C@@H]1CN(C)Cc1ccc(Oc2ccccc2)cc1	-1	·	-9	·	-2
CO[C@H]1CN(C)C(=O)c2cc(NC(=O)Nc3c(C)noc3C)ccc2OC[C@H](C)N(C)C[C@H]1C	-3	·	-5	·	17
O=C(CCc1c[nH]c2ccccc12)OCc1cccc([N+](=O)[O-])c1	0	-5	1	5	27*
C[C@@H](NC(=O)C[C@H]1CC[C@@H](NC(=O)CN2CCOCC2)[C@@H](CO)O1)c1ccccc1	17*	·	7	·	5
CC(C)C[C@@H]1NC(=O)[C@H]2C[C@@H](C(=O)NCCCCCNC(=O)CS)[C@@H](c3cccc(OCCO)c3)N2C1=O	-3	·	-1	·	21*
CCOC(=O)C1=C(C)NC(C)=C(C(=O)OCC)C1c1ccncc1	0	-5	-1	·	13
